Measurements reported in PubChem BioAssay AID588344 (National Center for Advancing Translational Sciences (NCATS), 2011).
Some of the results follow. Inconclusive results are not listed. Calls of active or inactive are those of the source. The call rests on the fitted dose curve; in most records, active means well fitted inhibition curve with a large enough effect; inconclusive means small, poorly fitted or top-dose-only effect; inactive means flat fitted curve, though single readings scatter.

Target: Histone-lysine N-methyltransferase EHMT2 (Homo sapiens) (UniProt Q96KQ7)
Assay: qHTS Assay for Inhibitors of Histone Lysine Methyltransferase G9a: Hit Confirmation; further: nearly all actives have a fitted effect of over 65% in size
Conditions: G9a H3K9 monomethylation, AlphaScreen, 2 h
From the text: Methylated lysines, on the N-terminal tails of histone proteins serve as epigenetic markers to recruit factors that can then modify local chromatin structure to lead to functional consequences. G9a and other members of the SUV39 family of the SET domain-containing superfamily of histone lysine methyltransferases (HMT) have been identified to specifically methylate Lys9 of histone H3 (H3K9). G9a catalyzes the mono- and di-methylation of H3K9 in mammalian euchromatic regions, where the resulting H3K9me2 is indicative of transcriptional repression. […] The inhibition of G9a will result in transcriptional activation and work synergistically with DNA methyltransferase and histone deacetylase inhibitors, to kill cancer cells. This qHTS assay for identification of G9a inhibitors is a chemiluminescence based AlphaScreen (PerkinElmer). Methylation of biotinylated-histone peptide is measured through specific antibody-based detection, in conjunction with streptavidin-coated donor and anti-IgG antibody-coated acceptor beads. The method is particularly well suited for detection of inhibitors acting by the desired histone peptide competitive mechanism and is applicable to testing other HMTs. Although AlphaScreen has significant advantages with its utility in a variety of epigenetic target assays, the primary screening data provided in this deposition should be used with caution due to the prevalence of screening artifacts. An AlphaScreen counterscreen is highly recommended to be run against any putative actives to eliminate non specific artifacts. Alternatively, one can use other AlphaScreen assays in PubChem to filter out promiscuous hits. Quinn et al. A chemiluminescence-based method for identification of histone lysine methyltransferase inhibitors. Mol Biosyst 6(5): 782-8. 2010. PMID: 20567762 [2] Baell,Holloway. New substructure filters for removal of pan assay interference compounds (PAINS) from screening libraries and for their exclusion in bioassays. J Med Chem. 53(7):2719-40. 2010. PMID: 20131845 NIH Chemical Genomics Center [NCGC] NIH Molecular Libraries Probe Production Network [MLPCN] MLPCN Grant: MH084681-02 Assay Submitter (PI): Structural Genomic Consortium - Toronto, Peter Brown
To each well, 2 uL of HMT enzyme (final 20 nM) will be added using a nanoliter dispenser. The G9a- and GLP-inhibitor BIX-01294 will be used as an intraplate control, with a 16-point titration in duplicate. A Kalypsys pin-tool will be employed to transfer 23 nL of library compound solution in DMSO to each well. Following a 15 min incubation of enzyme with compounds at room temperature, 1 uL mixture of b-H3K9 peptide substrate (final 500 nM) and SAM cofactor (final 20 uM) will be added. Reactions are allowed to proceed at room temperature for 2 hours. Methylated b-H3K9 peptide product is detected with 0.5 ug/mL rabbit polyclonal anti-monomethyl histone H3K9 antibody (Abcam Inc., Cambridge, MA) and 20 ug/mL each streptavidin-coated donor and anti-rabbit IgG acceptor AlphaScreen beads. Antibody and beads will be added in a 1 uL dispense, for a final volume of 4 uL, and plates will be incubated protected from the light for 10 min at room temperature. Microplates will then be read on an EnVision multilabel plate reader using the 1,536 plate HTS AlphaScreen aperture (excitation time 80 ms, measurement time 240 ms).
Potency means the concentration at half of the fitted maximal effect.

Chain of Histone-lysine N-methyltransferase EHMT2 (Homo sapiens) (Q96KQ7 913-1193 limits assumed): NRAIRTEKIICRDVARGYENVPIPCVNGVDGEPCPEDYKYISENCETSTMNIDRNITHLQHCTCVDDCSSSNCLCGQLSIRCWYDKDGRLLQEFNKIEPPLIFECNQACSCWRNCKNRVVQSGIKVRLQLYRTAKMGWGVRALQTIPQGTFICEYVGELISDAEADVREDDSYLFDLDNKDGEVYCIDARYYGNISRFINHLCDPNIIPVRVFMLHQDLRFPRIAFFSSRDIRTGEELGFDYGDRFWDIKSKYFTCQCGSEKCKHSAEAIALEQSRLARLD

Potency, active:
CCOc1ccc(NC(=O)c2c(NC(=O)Cc3ccccc3)sc3c2CCCCC3)cc1 4.57 µM, CCOC(=O)c1ccc(-n2c(CCC(=O)O)ccc2-c2ccccc2)cc1 31.6 µM, CCc1ccc(Nc2ncc3c(n2)CC(c2ccco2)CC3=O)cc1 (stereo unspecified) 31.6 µM, CCOC(=O)c1c(NC(=O)COc2cc(C)ccc2C(C)C)sc(C)c1C 5.64 µM, Cc1ccc(-c2cnc(NCc3ccc(C(C)C)cc3)n2C)cc1 31.6 µM, COCCCNCC(=O)Nc1sc(C)c(C)c1C(=O)OC 31.6 µM, CCCCNC(=O)CSc1nc2ccc(NC(=O)CSc3nnc(N)s3)cc2s1 1.42 µM, CCOc1ccc(NC(=O)c2c(NC(=O)Cc3ccccc3)sc3c2CCC(C)C3)cc1 (stereo unspecified) 2.57 µM, CCOC(=O)c1ccc(NC(=O)CSc2ncccn2)cc1 0.632 µM, c1ccc(-c2nnc3n2NC(c2ccc4c(c2)OCO4)S3)cc1 (stereo unspecified) 0.178 µM, Cc1ccccc1C(=O)Nc1ccc(N2CCCCCC2)cc1 2.83 µM, CC(NC(=O)c1ccco1)C(=O)Nc1nc(-c2ccccn2)cs1 (stereo unspecified) 7.96 µM, CCOC(=O)N1CCN(C(c2cccnc2)c2ccc3cccnc3c2O)CC1 (stereo unspecified) 0.159 µM, CCc1ccc(NC2Nc3cc(C)nn3S2)cc1 (stereo unspecified) 1.78 µM, CCOC(=O)N1CCc2c(sc(NCc3cccc(F)c3)c2C(=O)Nc2ccccc2OCC)C1 4.57 µM, CCn1c(SCC(=O)Nc2cccc(F)c2)nnc1-c1cc2cc(Br)ccc2o1 5.01 µM
